# Compound activity (PubChem)
# Methyltransferases: Primary Screen for Target Class Profiling of Small Molecule Inhibitors of Methyltransferases; actives 3.9% (n = 25,000); AID 1745853, 2022; calls only at 40 µM; purified enzyme, MTase-Glo SAH luminescence; stronger effect = lower value; call rule not given here
#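 Each enzyme was assayed with SAM and its substrate. SAH formation detected by MTase-Glo luminescence; single-point 40 uM screen[…].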
# MTase-Glo ctr: Counterscreen for Target Class Profiling of Small Molecule Inhibitors of Methyltransferases; shares compounds with Methyltransferases; MTase-Glo coupled enzymes, SAH conversion luminescence, no MTase; Potency, µM (highest dose often 57.3 µM), without a hit: at the top dose activity change, negative = inhibition, hits mostly inhibitors; actives 6% (n = 180); active = well fitted inhibition curve with a large enough effect; note: potency is the fitted concentration of half-maximal effect
# Numbers without * were called inactive; i = inactive; + = active, no number; [ ] = remark or other dose. Many of the other results were omitted from the sample, so hits are more common in it than they were. % is set by controls: 0 for no effect and ±100 for the full control effect.
SMILES,Methyltransferases,others
CCCN1C(=O)c2c(C(=O)N(C)Cc3ccccc3)ncn2CC1(C)C(=O)NCc1ccc(C)cc1 (stereo not drawn),i,
COc1ccccc1CC(=O)N1CCCc2ncc(C(=O)Nc3cccc(Cl)c3)cc21,+,MTase-Glo ctr=3.8%[85.7 µM]
O=C(Nc1ccc2[nH]ncc2c1)C1CCC1,i,
CCCn1c(C)cnc1CC1CCCN(S(=O)(=O)c2cc(OC)ccc2OC)C1 (stereo not drawn),i,
CC(C)Cn1c(=O)c2ccccc2n2c(SCc3ccc(F)cc3Cl)nnc12,i,
CCn1c(=O)n(CC)c2cc(S(=O)(=O)Nc3ccc(F)cc3)ccc21,i,
C=CC(C)(C)C12C=C(OC)C(=O)N3C(C(C)C)C(=O)NC31N(OC)c1ccccc12 (stereo not drawn),i,
CCn1cc(CNc2ccc(-c3ccccc3OC)nn2)cn1,i,
CN(CCc1nc2ccc(Cl)cc2[nH]1)c1cc(C2CC(O)C2)nc(N)n1 (stereo not drawn),+,MTase-Glo ctr=-4.4%
O=S(=O)(c1ccccc1)c1nnn2c1nc(NCc1ccc(F)cc1)c1ccccc12,i,
COc1ccc(NC(=O)CCc2ccnc(N3CCCC3)c2)c(OC)c1,+,MTase-Glo ctr=-0.5%
CC1(C)N=C(c2ccccc2)C(=O)N1CC(=O)N1CCN(c2ccccc2F)CC1,i,
CC(NC(=O)CN1C(=O)NC2(CCS(=O)(=O)CC2)C1=O)c1ccccc1 (stereo not drawn),i,
CC(=O)N1CCN(c2nc3c(s2)CC(C(=O)NCc2ccc(C(C)C)cc2)CC3)CC1 (stereo not drawn),i,
Cc1ccc(CNC(=O)c2ccc3c(=O)nc4c(-c5ccccc5F)n[nH]n4c3c2)cc1,i,
COc1ccc(-c2noc(C(=O)NC(C)C)c2[C@H](C)O)cc1,i,
CCC(C)NC(=O)c1ccc2c(=O)n(CCC(C)C)c3nn(CC(=O)c4ccc(OC)cc4)c(=O)n3c2c1 (stereo not drawn),i,
COc1ccc(OC)c(CCNC(=O)CCc2nnc3n(Cc4ccc(C)cc4)c(=O)c4ccccc4n23)c1,i,
Cc1cnc(CCNC(=O)c2n[nH]c(=O)c3ccccc23)n1C1CCCCC1,+,MTase-Glo ctr=-5.7%
Nc1nc(C2CC(O)C2)cc(N2CC(N3CCOCC3)C2)n1 (stereo not drawn),i,
COc1cc(NC(=O)c2ccccn2)ccc1Cl,i,
CCOC(=O)C1CCN(S(=O)(=O)c2cccc(-c3nc(-c4ccccc4)no3)c2)CC1,i,
CNC(=O)N1CCC(C2CCN(C(=O)NCc3cccc(OC)c3)C2)CC1 (stereo not drawn),i,
COc1ccccc1NC(=O)N1CCn2c(C)ccc2C1C(C)C (stereo not drawn),i,
CCN(CCc1nc2ccc(C)cc2[nH]1)C(=O)c1ccccc1C1CCNC1 (stereo not drawn),+,MTase-Glo ctr=1.6%
SMILES,Methyltransferases,others
CN1CCN(c2ncnc3c2CN(C2CCCCC2)C(=O)CN3C)CC1,i,
Fc1cccc(Nc2ncc(-c3cncnc3)c3c2OCC3)c1,i,
CCNC(=O)N1C[C@@H](F)[C@@H](OCc2nc3ccc(F)cc3[nH]2)C1,i,
CCN1c2cc(C(=O)NCCc3ccccc3)ccc2C(=O)N2CCCCC21 (stereo not drawn),i,
CCOC(=O)C(Cc1c[nH]c2ccccc12)NC(=O)c1ccco1 (stereo not drawn),i,
CN1CCN(c2ncnc3sc4c(c23)CCNC4)CC1,+,MTase-Glo ctr=15.2µM*
Nc1ccc(S(=O)(=O)Nc2ccnn2-c2ccccc2)cc1,i,
Cn1cc(S(=O)(=O)NC2CC(c3cc(N4CCC(O)C4)ncn3)C2)cn1 (stereo not drawn),i,
COc1ccc(-c2ccccc2NC(=O)C2CCCN2C(=O)c2cccnc2)cc1 (stereo not drawn),i,
CCNC(=O)[C@H]1O[C@@H](n2cnc3c(N)nc(NCCc4ccc(CCC(=O)O)cc4)nc32)[C@H](O)[C@@H]1O,i,
Cc1cc(C(=O)N2CCCC[C@H](N(C)C)C2)c(-c2ccccc2)o1,i,
CNC(=O)[C@@H]1CN(S(=O)(=O)c2cccnc2)C[C@H]1C1CCN(C)CC1,i,
O=C(O)C1Cn2cccc2C(=O)N1Cc1cccnc1 (stereo not drawn),i,
Cc1ccc(NC(=O)N2CCn3cccc3C2C)cc1 (stereo not drawn),i,
O=[S+]([O-])(Nc1cccnc1)c1ccc2c(c1)OCCN(Cc1cncnc1)C2,i,
CCOc1ccc(CNC(=O)C2c3ccccc3CC(=O)N2CC)cc1 (stereo not drawn),i,
Cc1ccc(CNC(=O)C2(C)Cn3cnc(C(=O)N4CCCCC4)c3C(=O)N2C2CC2)cc1 (stereo not drawn),i,
O=C(Nc1ccc2c(c1)OCCO2)N1CC(c2nc(CCOCC3CC3)no2)C1,i,
COc1ccc(CCN2CCN(CCCc3ccccc3)CC2)cc1OC,i,
CCOC(=O)c1cc2n(n1)CC(C)(C(=O)NC1CCCCCC1)N(c1ccccc1CC)C2=O (stereo not drawn),i,
Cc1ccc(NC(=O)N2CCN(c3nnnn3-c3ccccc3)CC2)cc1,i,
COc1nccc(N2CCC(CC(=O)N3CCN(C(C)=O)CC3)CC2)n1,i,
Cc1noc(C)c1-c1cnc(Nc2ccncc2)c2c1CCO2,+,MTase-Glo ctr=-2.7%[85.7 µM]
CN(CCO)C[C@@H]1CN(C(=O)CCc2nc3ccc(F)cc3[nH]2)C[C@@H]1CO,i,
CCCC1=Nc2cc(C(=O)NCCCN3CCCCC3CC)ccc2Sc2ccc(C)cc21 (stereo not drawn),+,MTase-Glo ctr=-0.9%
SMILES,Methyltransferases,others
COc1ccc(CN2C(=O)c3cc(-c4ccccc4)nn3CC2(C)C(=O)NCc2ccccc2)cc1OC (stereo not drawn),i,
Cc1ccc(N2CCN(C(=O)c3noc(-c4ccc[nH]c4=O)n3)CC2)cc1,i,
Cn1nccc1-c1cc2c(cn1)CN(Cc1ccncc1)CCN2,+,MTase-Glo ctr=-2.7%[85.7 µM]
CCOc1cc2c(cn1)NCCN(Cc1ccncc1Cl)C2,i,
CCCn1c(C)cnc1CC1CCN(C(=O)NCc2ccc(OC)cc2)C1 (stereo not drawn),+,MTase-Glo ctr=-3.7%
O=C(c1cccnc1)N1C[C@@H]2OCC(=O)N(c3ccccc3)[C@@H]2C1,i,
O=C(N[C@H](c1ccccc1)C1CC(O)C1)c1ccc(-n2cccn2)cc1 (stereo partly drawn),i,
CNC(=O)[C@@H]1CN(C(=O)c2cc3cc(OC)ccc3[nH]2)C[C@H]1COC,i,
CC(=O)c1ccc(Nc2nc3c(S(=O)(=O)c4ccc(C)c(C)c4)nnn3c3ccccc23)cc1,i,
COc1ccc2[nH]c(CNc3cc(C4CC(N)C4)nc(C)n3)cc2c1 (stereo not drawn),+,MTase-Glo ctr=-1.0%
CCOC(=O)c1cc2n(n1)CC(C)(C(=O)NCc1ccc(F)cc1)N(c1cccc(CC)c1)C2=O (stereo not drawn),i,
Cc1cnc(CCNC(=O)Nc2ccc3c(c2)OCCO3)n1C1CCC1,+,MTase-Glo ctr=-3.8%
CCCCSCc1cc(C(=O)N2CC(C)(C)C(C)(O)C2)oc1C (stereo not drawn),i,
COCCNC(=O)c1cc2n(n1)CC(C)(C(=O)NCc1ccc(F)cc1)N(C)C2=O (stereo not drawn),i,
CC1CCC(NC(=O)C2(C)Cn3c(ccc3-c3ccccc3)C(=O)N2Cc2ccc(Cl)cc2)CC1 (stereo not drawn),i,
O=C1NC[C@@H](CCC(=O)N2CCc3ccccc32)N2C[C@@H](NS(=O)(=O)c3ccccc3)C[C@@H]12,i,
C#CCNCc1cc2cc(OCc3ccccc3)ccc2[nH]1,i,
